Results reported in PubChem BioAssay (EPA / NIEHS).
Calls of active or inactive are those of the source. How the source made its calls: active means hit-call score of the fitted dose curve at least 0.9, where 1 is the maximum; inactive means score below 0.9.

Experiments:
[1] = read-out: Transforming growth factor beta 1 (TGFb1), TGFB1 (gene 7040); assay: BSK_KF3CT_TGFb1: BioMAP Diversity Plus: KF3CT Assay for Transforming growth factor beta 1 (TGFb1) Biomarker Activity (AID 2283072); details: primary human keratinocytes with fibroblasts; actives raise or lower the signal
How it was run: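 Read-out: ELISA for TGF-b1 in keratinocyte/foreskin fibroblast human skin co-culture, 24 h after dosing; bidirectional curve fit vs DMSO baseline; gain or loss of signal scored.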

[2] = read-out: C-C motif chemokine 2 (Homo sapiens) (UniProt P13500); assay: BSK_KF3CT_MCP1: BioMAP Diversity Plus: KF3CT Assay for Monocyte Chemoattractant Protein 1 (MCP1/CCL2) Biomarker Activity (AID 2283073); details: primary human keratinocytes with fibroblasts; actives raise or lower the signal
How it was run: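 Biomarker MCP-1 is measured by ELISA in primary human keratinocytes co-cultured with foreskin fibroblasts, 24 h after chemical treatment; DMSO serves as the negative control and activity baseline.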

[3] = read-out: Matrix Metallopeptidase 9 (MMP9), MMP9 (gene 4318); assay: BSK_KF3CT_MMP9: BioMAP Diversity Plus: KF3CT Assay for Matrix Metallopeptidase 9 (MMP9) Biomarker Activity (AID 2283074); details: primary human keratinocytes with fibroblasts; actives raise or lower the signal;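 on AC50: MMP9 protein level quantified by ELISA in the co-culture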
How it was run: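 Values come from bidirectional fitting relative to DMSO of MMP-9 levels, which were measured by ELISA. Measurements were taken 24 h after chemical dosing of a keratinocyte and foreskin fibroblast co-culture.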

[4] = read-out: urokinase plasminogen activator (uPA), PLAU (gene 5328); assay: BSK_KF3CT_uPA: BioMAP Diversity Plus: KF3CT Assay for urokinase plasminogen activator (uPA) Biomarker Activity (AID 2283075); details: primary human keratinocytes with fibroblasts; actives raise or lower the signal
How it was run: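 Values derive from bidirectional fitting against DMSO controls. Keratinocyte/foreskin fibroblast co-cultures received chemical; 24 h later uPA was detected by ELISA, with SRB total-protein staining in parallel wells for overt cytotoxicity.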

CD40, CD40 (gene 958) [5] = assay: BSK_LPS_CD40: BioMAP Diversity Plus: LPS Assay for CD40 Biomarker Activity (AID 2283076); details: primary human HUVEC with PBMC; actives raise or lower the signal
How it was run: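 Using a multiplexed primary human co-culture (umbilical vein endothelium plus PBMC), CD40 was read by ELISA 24 h after dosing, with cytotoxicity tracked by sulforhodamine B staining of parallel cultures and activity fitted bidirectionally versus DMSO.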

[6] = read-out: E-selectin (Homo sapiens) (UniProt P16581); assay: BSK_LPS_Eselectin: BioMAP Diversity Plus: LPS Assay for Eselectin Biomarker Activity (AID 2283077); details: primary human HUVEC with PBMC; actives raise or lower the signal
How it was run: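 Dose chemical onto LPS-driven HUVEC/PBMC co-culture; after 24 h, run ELISA for E-selectin; fit up- and down-going responses relative to DMSO control.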

[7] = read-out: Interleukin-8 (IL8), CXCL8 (gene 3576); assay: BSK_LPS_IL8: BioMAP Diversity Plus: LPS Assay for Interleukin-8 (IL8) Biomarker Activity (AID 2283078); details: primary human HUVEC with PBMC; actives raise or lower the signal
How it was run: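 In this LPS system, chemical-treated human umbilical vein endothelium/PBMC co-cultures were harvested at 24 h for IL-8 ELISA.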

[8] = BSK_LPS_SRB: Viability Assessment in the BioMAP Diversity Plus: LPS Assay (AID 2283079); details: primary human HUVEC with PBMC;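 further: total protein by sulforhodamine B absorbance as a cytotoxicity measure; measured one day after compound addition; fitted in both directions against DMSO so loss or gain of signal counts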
How it was run: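 Cytotoxicity endpoint in human endothelial–PBMC co-culture: 24 h exposure, then SRB (0.1%) staining, 560 nm read.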

[9] = read-out: Interleukin-1 alpha (IL1a), IL1A (gene 3552); assay: BSK_LPS_IL1a: BioMAP Diversity Plus: LPS Assay for Interleukin-1 alpha (IL1a) Biomarker Activity (AID 2283080); details: primary human HUVEC with PBMC; actives raise or lower the signal
How it was run: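 Primary human HUVEC and PBMC co-culture stimulated with LPS is dosed and harvested at 24 h. Both increases and decreases in ELISA-measured IL-1a are scored relative to DMSO.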

[10] = read-out: Monocyte Chemoattractant Protein-1 (MCP1), CCL2 (gene 6347); assay: BSK_LPS_MCP1: BioMAP Diversity Plus: LPS Assay for Monocyte Chemoattractant Protein-1 (MCP1) Biomarker Activity (AID 2283081); details: primary human HUVEC with PBMC; actives raise or lower the signal;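 on AC50: secreted MCP-1 protein quantified by ELISA in culture supernatant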
How it was run: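 Values derive from bidirectional fitting against DMSO of ELISA-measured MCP-1 in a human primary endothelial and mononuclear cell co-culture, 24 h after chemical addition under LPS activation.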

[11] = read-out: Macrophage colony-stimulating factor (MCSF), CSF1 (gene 1435); assay: BSK_LPS_MCSF: BioMAP Diversity Plus: LPS Assay for Macrophage colony-stimulating factor (MCSF) Biomarker Activity (AID 2283083); details: primary human HUVEC with PBMC; actives raise or lower the signal
How it was run: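 Bidirectional fit versus DMSO of ELISA-measured M-CSF in co-cultured human umbilical vein endothelial cells and PBMC, sampled 24 h after dosing.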

[12] = read-out: Tissue Factor, F3 (gene 2152); assay: BSK_LPS_TissueFactor: BioMAP Diversity Plus: LPS Assay for Tissue Factor Biomarker Activity (AID 2283084); details: primary human HUVEC with PBMC; actives raise or lower the signal
How it was run: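 Read-out: CD142 ELISA, 24 h. System: LPS-driven human endothelial/PBMC co-culture. Analysis: up- or down-signal fitted against DMSO.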

[13] = read-out: Tumor necrosis factor (Homo sapiens) (UniProt P01375); assay: BSK_LPS_TNFa: BioMAP Diversity Plus: LPS Assay for Tumour Necrosis Factor alpha (TNFa) Biomarker Activity (AID 2283085); details: primary human HUVEC with PBMC; actives raise or lower the signal;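 on AC50: TNFa protein level quantified by ELISA in the co-culture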
How it was run: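 HUVEC/PBMC co-culture, LPS-stimulated; 24 h post-dose; TNFa by ELISA; gain or loss of signal fitted bidirectionally vs DMSO baseline.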

[14] = read-out: Vascular cell adhesion molecule 1 (VCAM1), VCAM1 (gene 7412); assay: BSK_LPS_VCAM1: BioMAP Diversity Plus: LPS Assay for Vascular cell adhesion molecule 1 (VCAM1) Biomarker Activity (AID 2283086); details: primary human HUVEC with PBMC; actives raise or lower the signal
How it was run: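 ELISA read-out of VCAM-1 at 24 h post-dosing in an LPS-driven HUVEC/PBMC primary human co-culture; gain or loss of signal fitted bidirectionally against DMSO baseline. Cytotoxicity tracked in parallel cultures by SRB total-protein staining.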

CD38, CD38 (gene 952) = assay: BSK_SAg_CD38: BioMAP Diversity Plus: SAg Assay for CD38 Biomarker Activity (AID 2283087); details: primary human HUVEC with PBMC; actives raise or lower the signal
How it was run: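 Measures CD38 on a human endothelial/PBMC co-culture driven by SEB and TSST-1, 24 h after compound exposure, using ELISA with fluorescence detection; DMSO defines baseline for bidirectional curve fitting.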

CD40, CD40 (gene 958) [15] = assay: BSK_SAg_CD40: BioMAP Diversity Plus: SAg Assay for CD40 Biomarker Activity (AID 2283088); details: primary human HUVEC with PBMC; actives raise or lower the signal
How it was run: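 Endpoint derived by fitting increases or decreases versus DMSO controls. CD40 is detected by fluorescence ELISA in a human vascular co-culture of endothelium and PBMC at 24 h.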

CD69, CD69 (gene 969) = assay: BSK_SAg_CD69: BioMAP Diversity Plus: SAg Assay for CD69 Biomarker Activity (AID 2283089); details: primary human HUVEC with PBMC; actives raise or lower the signal;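 on AC50: cell surface CD69 protein quantified by ELISA with fluorescence detection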
How it was run: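 Endothelial/PBMC co-culture; chemical added; 24 h incubation; CD69 ELISA with fluorescence detection; bidirectional fit vs DMSO.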

[16] = read-out: Monocyte Chemoattractant Protein-1 (MCP1), CCL2 (gene 6347); assay: BSK_SAg_MCP1: BioMAP Diversity Plus: SAg Assay for Monocyte Chemoattractant Protein-1 (MCP1) Biomarker Activity (AID 2283090); details: primary human HUVEC with PBMC; actives raise or lower the signal
How it was run: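 Values derive from bidirectional fitting of ELISA-measured MCP1 against DMSO controls. Readings were taken 24 h after dosing human vascular endothelial cells co-cultured with peripheral blood mononuclear cells under superantigen stimulation.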

[17] = read-out: E-selectin (Homo sapiens) (UniProt P16581); assay: BSK_SAg_Eselectin: BioMAP Diversity Plus: SAg Assay for Eselectin Biomarker Activity (AID 2283091); details: primary human HUVEC with PBMC; actives raise or lower the signal
How it was run: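 Endpoint values derive from bidirectional fitting relative to DMSO, using ELISA-measured E-selectin in a human vascular co-culture (umbilical vein endothelium plus PBMC) sampled 24 h after dosing.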

[18] = BSK_LPS_PGE2: BioMAP Diversity Plus: LPS Assay for Prostaglandin E2 (PGE2) Biomarker Activity (AID 2283082); details: primary human HUVEC with PBMC; actives raise or lower the signal;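 on AC50: secreted prostaglandin E2 measured by ELISA in LPS-stimulated co-culture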
How it was run: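 ELISA read-out of PGE2 from human umbilical vein endothelial cells co-cultured with peripheral blood mononuclear cells under LPS, 24 h post-dose. Gain or loss of signal scored relative to DMSO baseline.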

Measured: AC50

Chain of E-selectin (Homo sapiens) (P16581 whole entry, looked up): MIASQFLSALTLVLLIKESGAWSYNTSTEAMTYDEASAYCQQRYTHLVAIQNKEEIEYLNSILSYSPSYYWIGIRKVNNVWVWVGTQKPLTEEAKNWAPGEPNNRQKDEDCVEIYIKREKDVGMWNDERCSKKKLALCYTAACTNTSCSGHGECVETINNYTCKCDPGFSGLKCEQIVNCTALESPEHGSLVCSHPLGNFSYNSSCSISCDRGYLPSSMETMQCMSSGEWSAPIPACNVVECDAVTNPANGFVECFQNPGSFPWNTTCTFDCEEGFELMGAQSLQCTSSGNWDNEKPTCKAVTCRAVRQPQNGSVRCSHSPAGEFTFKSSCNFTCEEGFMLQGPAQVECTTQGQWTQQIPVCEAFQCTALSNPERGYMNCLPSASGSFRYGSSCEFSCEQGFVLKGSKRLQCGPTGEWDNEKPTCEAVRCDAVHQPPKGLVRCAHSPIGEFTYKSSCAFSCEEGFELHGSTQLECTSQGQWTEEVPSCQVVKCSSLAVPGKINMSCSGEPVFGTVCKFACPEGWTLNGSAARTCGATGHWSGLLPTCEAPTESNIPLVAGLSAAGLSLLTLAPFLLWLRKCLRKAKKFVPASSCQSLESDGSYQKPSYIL
Chain of Tumor necrosis factor (Homo sapiens) (P01375 whole entry, looked up): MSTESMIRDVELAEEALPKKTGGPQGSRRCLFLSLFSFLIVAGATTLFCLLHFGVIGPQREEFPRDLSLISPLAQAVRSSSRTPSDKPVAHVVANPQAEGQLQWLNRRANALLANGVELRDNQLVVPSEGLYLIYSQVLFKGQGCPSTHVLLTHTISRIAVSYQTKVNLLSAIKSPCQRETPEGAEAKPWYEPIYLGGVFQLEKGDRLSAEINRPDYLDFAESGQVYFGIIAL

O=C(O)c1[nH]n(-c2ccc(S(=O)(=O)O)cc2)c(=O)c1N=Nc1ccc(S(=O)(=O)O)cc1
not listed: [18]
inactive: all other assays above

Cc1cc(Cc2ccc(N)c(C)c2)ccc1N
active: [17] 5.1 µM
not listed: [11]
inactive: all other assays above

CCCCCCCCCC[N+](C)(C)[O-]
active: [14] 35.5 µM
not listed: [18]
inactive: all other assays above

O=C1CCCCC1
not listed: [18]
inactive: all other assays above

CC(=O)OC1CC(C)OC(C)O1 (stereo unspecified)
not listed: [14] | [18]
inactive: all other assays above

OCC(CO)n1cnc(-c2ccc(F)cc2)c1-c1ccnc(Oc2ccccc2)n1
active: [6] 1.09 µM | [7] 0.544 µM | [9] 0.148 µM | [10] 0.51 µM | [11] 1.72 µM | [12] 0.532 µM | [13] 0.416 µM | CD69, CD69 (gene 969) 3.97 µM | [16] 2.02 µM
not listed: [14] | [18]
inactive: all other assays above

O=[Si]=O
not listed: [2] | [14] | [18]
inactive: all other assays above

COC(=O)CCC(=O)OC
not listed: [14] | [18]
inactive: all other assays above

CC(=O)[C@@]1(O)CC[C@H]2[C@@H]3CCC4=CC(=O)CC[C@]4(C)[C@H]3CC[C@@]21C
not listed: [18]
inactive: all other assays above

CC(=O)OCC(COC(C)=O)OC(C)=O
not listed: [18]
inactive: all other assays above

COC(=O)[C@H]1[C@H]2C[C@@H]3c4[nH]c5cc(OC)ccc5c4CCN3C[C@H]2C[C@@H](OC(=O)c2cc(OC)c(OC)c(OC)c2)[C@@H]1OC
inactive: [1] | [2] | [3] | [4] | [6] | [7] | [17]
active: CD40, CD40 (gene 958) [5] 23.5 µM | [8] 21.8 µM | [9] 22.6 µM | [10] 18.6 µM | [11] 21.2 µM | [12] 7.64 µM | [13] 28.7 µM | CD38, CD38 (gene 952) 25.7 µM | CD40, CD40 (gene 958) [15] 26.6 µM | [16] 22.6 µM

Cc1ccc(-c2cc(C(F)(F)F)nn2-c2ccc(S(N)(=O)=O)cc2)cc1
inactive: [1] | [2] | [3] | [4]
active: CD40, CD40 (gene 958) [5] 26.6 µM | [6] 30.9 µM | [7] 35.6 µM | [8] 29.2 µM | [9] 30.5 µM | [18] 0.288 µM | [11] 29.7 µM | [12] 30.7 µM | [13] 30.9 µM | CD38, CD38 (gene 952) 30.2 µM | CD40, CD40 (gene 958) [15] 27.3 µM | CD69, CD69 (gene 969) 26.9 µM | [16] 30.5 µM | [17] 29.4 µM

C/C=C/C=C/C(=O)O
not listed: [2] | [14]
inactive: all other assays above

CC(C)NCC(O)c1ccc(O)c(O)c1 (stereo unspecified)
active: [13] 0.262 µM
not listed: [18]
inactive: all other assays above

O=NO
not listed: [14] | [18]
inactive: all other assays above

Cc1cn([C@H]2C=C[C@@H](CO)O2)c(=O)[nH]c1=O
not listed: [8] | [18]
inactive: all other assays above

O=C1OC(c2ccc(O)cc2)(c2ccc(O)cc2)c2ccccc21
inactive: [2] | [4] | [6] | [9] | [10] | [12]
active: [1] 12.6 µM | [3] 29.5 µM | CD40, CD40 (gene 958) [5] 31.5 µM | [7] 20 µM | [8] 31.9 µM | [11] 31.1 µM | [13] 20 µM | CD38, CD38 (gene 952) 28.7 µM | CD40, CD40 (gene 958) [15] 29 µM | CD69, CD69 (gene 969) 20 µM | [16] 23 µM | [17] 23.8 µM
